Reference: PubChem BioAssay (NCI)
“And” between values parts separate entries of the source, which are not always exact repeats. Equal entries are not always repeated. Compounds without any hit were thinned out: in the full panel of roughly 79,000, 15% have a hit. Some structures have more than one record in an assay (separate samples or runs), and their calls can disagree. The source made the active and inactive calls. Cut-off read from the data, not from the text of the source: active = growth inhibition above about 70%; inactive = the rest.

How the values were obtained:
[1] = NCI Yeast Anticancer Drug Screen. Data for the wt1 strain (AID 149);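 note: 0% = growth of vehicle-treated wt1 cultures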; settings: S. cerevisiae wt1 strain (SPY 50644) growth inhibition, stronger effect = higher value
Summary of the method: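 Compounds are added to wt1 yeast cultures. Growth is then measured. Inhibition is expressed relative to vehicle-treated controls.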

[2] = NCI Yeast Anticancer Drug Screen. Data for the rad50EPP+ strain (AID 151);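 note: 0% = growth of vehicle-treated control cultures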; settings: S. cerevisiae rad50 mutant strain, stronger effect = higher value
Summary of the method: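 Genetically defined yeast (rad50EPP+, DNA damage repair alteration) is grown with compound, and inhibition of growth is expressed relative to vehicle-treated controls.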

[3] = NCI Yeast Anticancer Drug Screen. Data for the rad50 strain (AID 155);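 note: 0% = growth of vehicle-only cultures of the same strain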; settings: S. cerevisiae rad50 strain growth inhibition, stronger effect = higher value
Summary of the method: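 Inhibition values express reduced yeast growth in compound-treated cultures relative to vehicle-treated controls.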

[4] = NCI Yeast Anticancer Drug Screen. Data for the mec2-1 strain (AID 157); settings: S. cerevisiae mec2-1 strain, stronger effect = higher value
Summary of the method: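 Each compound was tested on mec2-1 yeast, a strain altered in DNA damage repair or cell cycle control. Growth inhibition is reported relative to vehicle.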

[5] = NCI Yeast Anticancer Drug Screen. Data for the sgs1 mgt1 strain (AID 161);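 note: 0% = growth of cultures given vehicle only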; settings: S. cerevisiae sgs1 mgt1 strain, stronger effect = higher value
Summary of the method: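 Genetically altered yeast, compound exposure, growth inhibition relative to vehicle.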

[6] = NCI Yeast Anticancer Drug Screen. Data for the CLN2oe strain (AID 163);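 note: 0% = growth of vehicle-only control cultures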; settings: S. cerevisiae CLN2oe strain, stronger effect = higher value
Summary of the method: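 First, the altered yeast strain was treated with each compound; second, its growth was measured; finally, inhibition was derived by comparison with vehicle controls.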

[7] = NCI Yeast Anticancer Drug Screen. Data for the cln2 rad14 strain (AID 165);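 note: 0% = growth equal to vehicle treated cultures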; settings: S. cerevisiae cln2 rad14 strain, stronger effect = higher value
Summary of the method: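 Test compounds were added to cln2 rad14 yeast cultures; inhibition of growth was then determined by comparison with vehicle treatment.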

[8] = NCI Yeast Anticancer Drug Screen. Data for the bub3 strain (AID 167); settings: S. cerevisiae bub3 mutant strain, stronger effect = higher value
Summary of the method: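 Steps: expose the mutant yeast strain to compound; grow alongside vehicle-treated cultures; measure growth; express inhibition against the vehicle cultures.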

[9] = NCI Yeast Anticancer Drug Screen. Data for the wt2 strain (AID 169);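 note: 0% = growth of vehicle-treated yeast cultures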; settings: S. cerevisiae wt2 strain growth inhibition, stronger effect = higher value
Summary of the method: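 The panel's yeast strains carry defined changes in DNA repair or cell cycle genes. Each strain is grown with compound, and growth loss is scored relative to vehicle.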

[10] = NCI Yeast Anticancer Drug Screen. Data for the mlh1 strain (AID 171);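 note: 0% = growth of vehicle-treated control cultures of the same strain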; settings: S. cerevisiae mlh1 strain growth inhibition, stronger effect = higher value
Summary of the method: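 Inhibition values reflect reduced yeast growth in the presence of compound, referenced to vehicle controls, using a strain chosen for its alteration in DNA repair or cell cycle control.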

[11] = NCI Yeast Anticancer Drug Screen. Data for the sgs1 strain (AID 173);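 note: 0% = growth of vehicle-only control cultures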; settings: S. cerevisiae sgs1 mutant, stronger effect = higher value
Summary of the method: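 Vehicle-treated cultures served as reference for growth inhibition of a yeast strain altered in DNA damage repair or cell cycle control after compound exposure.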

[12] = NCI Yeast Anticancer Drug Screen. Data for the mlh1 rad18 strain (AID 175); settings: S. cerevisiae mlh1 rad18 strain growth inhibition, stronger effect = higher value
Summary of the method: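 Inhibition values reflect reduced growth of mutant yeast versus vehicle-treated controls following compound exposure; the mutations affect DNA damage repair.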

[13] = NCI Yeast Anticancer Drug Screen. Data for the rad18 strain (AID 177); settings: S. cerevisiae rad18 mutant growth inhibition, stronger effect = higher value
Summary of the method: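 Steps: expose repair-mutant yeast to compound; measure growth; express as inhibition relative to vehicle control.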

[14] = at 5.0 µM (retest, dose inferred, filed as 0.5)
[15] = at 50.0 µM (retest, dose inferred, filed as 5.0)

Q: Which results are given for `Cc1ccc(Nc2n[nH]c(=S)s2)cc1C`?
A: growth inhibition ([1]; at 1.2 µM): -23% (inactive); growth inhibition ([1]; at 3.7 µM): -22% (inactive); growth inhibition ([1]; at 11.0 µM): -19% (inactive); growth inhibition ([1]; at 33.0 µM): 1% (inactive); growth inhibition ([1]; at 100.0 µM): 81% (active); growth inhibition ([2]; at 1.2 µM): -7% (inactive); growth inhibition ([2]; at 3.7 µM): -5% (inactive); growth inhibition ([2]; at 11.0 µM): -21% (inactive); growth inhibition ([2]; at 33.0 µM): -9% (inactive); growth inhibition ([2]; at 100.0 µM): 48% (inactive); growth inhibition ([3]; at 1.2 µM): 14% (inactive); growth inhibition ([3]; at 3.7 µM): 17% (inactive); growth inhibition [3, 14]: 93% (active); growth inhibition ([3]; at 11.0 µM): 21% (inactive); growth inhibition ([3]; at 33.0 µM): 54% (inactive); growth inhibition [3, 15]: 94% (active); growth inhibition ([3]; at 50.0 µM): 78.8% (active); growth inhibition ([3]; at 100.0 µM): 84% (active); growth inhibition ([4]; at 1.2 µM): 1% (inactive); growth inhibition ([4]; at 3.7 µM): 0% (inactive); growth inhibition [4, 14]: 96% (active); growth inhibition ([4]; at 11.0 µM): 10% (inactive); growth inhibition ([4]; at 33.0 µM): 11% (inactive); growth inhibition [4, 15]: 95% (active); growth inhibition ([4]; at 50.0 µM): 67.7% (inactive); growth inhibition ([4]; at 100.0 µM): 79% (active); growth inhibition [5, 14]: 5% (inactive); growth inhibition [5, 15]: 90% (active); growth inhibition ([6]; at 1.2 µM): 3% (inactive); growth inhibition ([6]; at 3.7 µM): -8% (inactive); growth inhibition ([6]; at 11.0 µM): -5% (inactive); growth inhibition ([6]; at 33.0 µM): -10% (inactive); growth inhibition ([6]; at 100.0 µM): 76% (active); growth inhibition [7, 14]: 65% (inactive); growth inhibition [7, 15]: 92% (active); growth inhibition ([8]; at 1.2 µM): 6% (inactive); growth inhibition ([8]; at 3.7 µM): 12% (inactive); growth inhibition [8, 14]: 38% (inactive); growth inhibition ([8]; at 11.0 µM): 18% (inactive); growth inhibition ([8]; at 33.0 µM): 36% (inactive); growth inhibition [8, 15]: 91% (active); growth inhibition ([8]; at 100.0 µM): 80% (active); growth inhibition ([9]; at 1.2 µM): -33% (inactive); growth inhibition ([9]; at 3.7 µM): -23% (inactive); growth inhibition ([9]; at 11.0 µM): -28% (inactive); growth inhibition ([9]; at 33.0 µM): 28% (inactive); growth inhibition ([9]; at 100.0 µM): 85% (active); growth inhibition ([10]; at 1.2 µM): -34% (inactive); growth inhibition ([10]; at 3.7 µM): -21% (inactive); growth inhibition ([10]; at 11.0 µM): -15% (inactive); growth inhibition ([10]; at 33.0 µM): 28% (inactive); growth inhibition ([10]; at 100.0 µM): 83% (active); growth inhibition ([11]; at 1.2 µM): -28% (inactive); growth inhibition ([11]; at 3.7 µM): -35% (inactive); growth inhibition ([11]; at 11.0 µM): -28% (inactive); growth inhibition ([11]; at 33.0 µM): 28% (inactive); growth inhibition ([11]; at 100.0 µM): 77% (active); growth inhibition [12, 14]: 99% (active); growth inhibition [12, 15]: 99% (active); growth inhibition ([12]; at 50.0 µM): 69.7% (inactive); growth inhibition ([13]; at 1.2 µM): 1% (inactive); growth inhibition ([13]; at 3.7 µM): -1% (inactive); growth inhibition ([13]; at 11.0 µM): 12% (inactive); growth inhibition ([13]; at 33.0 µM): 67% (inactive); growth inhibition ([13]; at 100.0 µM): 87% (active)

Q: Which growth inhibition [3, 14] does the source give for `Cc1cc(SC#N)ccc1O` here?
A: Its growth inhibition is 13% (inactive) and 4% (inactive) and -2% (inactive).

Q: And the growth inhibition [3, 15]?
A: Its growth inhibition is 91% (active).

Q: And the growth inhibition ([3]; at 50.0 µM)?
A: Its growth inhibition is 92.6% (active) and 86.2% (active) and 91.6% (active).

Q: And the growth inhibition [4, 14]?
A: Its growth inhibition is -1% (inactive) and -7% (inactive) and -6% (inactive).

Q: And the growth inhibition [4, 15]?
A: The growth inhibition was 83% (active) and 90% (active) and 62% (inactive).

Q: And the growth inhibition ([4]; at 50.0 µM)?
A: The growth inhibition was 90% (active) and 87.1% (active).

Q: What about the growth inhibition [5, 14] of the same compound?
A: The growth inhibition was -2% (inactive) and 6% (inactive).

Q: What about the growth inhibition [5, 15] of the same compound?
A: Its growth inhibition is 92% (active) and 77% (active) and 63% (inactive).

Q: And the growth inhibition ([5]; at 50.0 µM)?
A: Its growth inhibition is 95.2% (active) and 85.7% (active) and 75% (active).

Q: What about the growth inhibition [7, 14] of the same compound?
A: Its growth inhibition is -1% (inactive) and 26% (inactive) and -3% (inactive).

Q: What about the growth inhibition [7, 15] of the same compound?
A: Its growth inhibition is 64% (inactive) and 91% (active) and 71% (active).

Q: What about the growth inhibition ([7]; at 50.0 µM) of the same compound?
A: Its growth inhibition is 32.8% (inactive) and 83.2% (active) and 70% (inactive).

Q: And the growth inhibition [8, 14]?
A: Its growth inhibition is 15% (inactive) and 2% (inactive) and 13% (inactive).

Q: And the growth inhibition [8, 15]?
A: The growth inhibition was 94% (active) and 80% (active).

Q: What about the growth inhibition ([8]; at 50.0 µM) of the same compound?
A: Its growth inhibition is 91.3% (active) and 88.4% (active) and 95% (active).

Q: What about the growth inhibition [12, 14] of the same compound?
A: The growth inhibition was 9% (inactive) and -4% (inactive) and 1% (inactive).

Q: And the growth inhibition [12, 15]?
A: Its growth inhibition is 95% (active) and 87% (active).

Q: What about the growth inhibition ([12]; at 50.0 µM) of the same compound?
A: The growth inhibition was 96.4% (active) and 86.3% (active) and 95.6% (active).
